An excerpt weighted towards active compounds, which were near 2.5% of everything screened.
Cruzain noTriton – blocks cruzain activity in detergent-free assay; purified cruzain, Z-FR-AMC fluorescence, no detergent; P25779; Potency, µM, for the others: max response, negative = inhibition, most hits filed as inhibitors; 200,000 compounds, 2.3% hits; AID 1476;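 also: plate controls were enzyme without inhibitor for no effect and buffer without enzyme for full effect; nearly all actives have a fitted effect of over 40% in size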
Target sequence (P25779 123-467 limits assumed): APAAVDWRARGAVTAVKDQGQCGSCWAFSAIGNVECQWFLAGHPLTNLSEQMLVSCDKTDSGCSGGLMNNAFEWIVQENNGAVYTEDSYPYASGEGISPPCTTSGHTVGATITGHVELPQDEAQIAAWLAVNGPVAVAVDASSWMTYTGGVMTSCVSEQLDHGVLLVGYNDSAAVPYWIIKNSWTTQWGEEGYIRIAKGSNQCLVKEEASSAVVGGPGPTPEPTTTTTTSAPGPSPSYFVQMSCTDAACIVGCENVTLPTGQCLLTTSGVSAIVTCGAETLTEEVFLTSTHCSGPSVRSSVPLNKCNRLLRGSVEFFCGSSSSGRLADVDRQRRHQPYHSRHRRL
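Detergent-free condition (0.00005% Triton X-100) in acetate buffer pH 5.5 with DTT. 1.5 nM enzyme and compound were pre-mixed 15 min, then 2 uM Z-FR-AMC substrate added; reaction progress from fluorescence change between first and third reads (60 s).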
Cruzain inh Det – cruzain (T. cruzi) inhibition with detergent. purified cruzain, Z-FR-AMC fluorescence, 0.01% Triton. 200,000 compounds, 0.43% hits. P25779. Potency, µM, inactives show max response, negative = inhibition, actives largely listed as inhibitors;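 also: plate controls were neutral wells for no effect and buffer without enzyme for full effect; nearly all actives have a fitted effect of over 40% in size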
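Sodium acetate buffer (100 mM, pH 5.5) containing 5 mM DTT and 0.01% Triton X-100 hosted 1.5 nM cruzain and test compound for 15 min at room temperature. Cleavage of 2 uM Z-FR-AMC was then tracked by fluorescence.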
* marks the source's active call; other numbers are inactive results; ? = inconclusive. Calls follow the shape of the dose curve; as a rule, active = well fitted curve in the direction sought with a large enough effect; inconclusive = small, poorly fitted or top-dose-only effect, or another doubt; inactive = no such curve, though single readings can be large; an effect the other way counts as inactive or inconclusive. Potency is read from the fitted curve at half-maximal effect.

SMILES | Cruzain noTriton | Cruzain inh Det
Cc1ccc(Cn2c(CNS(=O)(=O)c3cccc([N+](=O)[O-])c3)nc3cccnc32)cc1 | -3% | -4%
CCc1ccc(C2C(C#N)=C(N)SC(N)=C2C#N)s1 | 16µM* | -27%
COc1ccc(OC)c(S(=O)(=O)Nc2cc3c(C(C)=O)c(C)oc3c3ccccc23)c1 | -8% | -6%
CN(C)c1cc(-c2cccc(NS(C)(=O)=O)c2)ncn1 | 16µM* | 13µM*
COC(=O)c1ccccc1NC(=O)c1ccc2nc(Cc3ccccc3)oc2c1 | -7% | 0%
COc1ccc(CCNC(=O)C(C)n2nc(C)c3sc4ccccc4c3c2=O)cc1OC (configuration not stated) | 32µM* | -5%
S=c1nc(-c2nc(=S)[nH]c3c2CCCCCCCCCC3)c2c([nH]1)CCCCCCCCCC2 | 3% | 2%
COc1ccc(CNC(=O)Cc2c(C)c3ccc(O)cc3oc2=O)cc1 | 25µM* | -23%
C=CCOc1cccc(/C=N/NC(=O)CN(c2cc(Cl)ccc2OC)S(=O)(=O)c2ccc(C)c([N+](=O)[O-])c2)c1 | ? | -1%
O=C(NC1CCCCC1)c1ccc2c(c1)N(Cc1ccccc1Cl)C(=O)c1ccccc1S2 | 10µM* | 2%
Clc1ccccc1Cn1nnc2c(N3CCCC3)ncnc21 | -15% | -5%
N=C(N)SCCCN | -5% | 0%
O=C(O)C(C(=O)O)P(=S)(S)c1ccccc1 (configuration not stated) | -5% | 6%
CCc1ccc2oc(C(=O)Nc3cc(C)ccc3C)cc(=O)c2c1 | -20% | -3%
COc1ccc(/C(C)=N/OC/C(O)=C(\C#N)c2nc3ccccc3[nH]2)cc1 | 5µM* | 1%
CC(=O)CSc1nc(N)c(C#N)c(-c2cccs2)c1C#N | -9% | -4%
CCC(CC)C1=NN2C(=N)/C(=C\c3cc(C)n(-c4cccc(C)c4)c3C)C(=O)N=C2S1 | 25µM* | -8%
COc1ccc(NC(=O)CSC2=Nc3ccccc3C3=NC(Cc4ccccc4)C(=O)N23)cc1Cl (configuration not stated) | 16µM* | -4%
COc1cccc2c1Oc1ncccc1N(c1ccc(C(=O)NCc3cccc(C)c3)s1)C2 | -16% | -4%
Cc1ccc(C(=O)N/C(=C\c2ccc([N+](=O)[O-])cc2)C(=O)NCCc2ccccc2)cc1 | ? | 0%
COC(=O)CCCC(=O)O | 17% | 4%
CCOc1ccc2nc(NC(=O)CS(=O)(=O)c3ccc(Cl)cc3)sc2c1 | 5µM* | -10%
CCOc1ccc(S(=O)(=O)N2CCN(c3ccc(C)cc3C)CC2)c2ccccc12 | 3.2µM* | -1%
COc1cc(NC(=O)c2ccc(-c3nc(CSc4ccccc4)c(C)o3)cc2)cc(OC)c1 | ? | 2%
COc1cc([N+](=O)[O-])ccc1NC(=O)CSc1nc2ccccc2n1-c1ccccc1 | 13µM* | -2%
SMILES | Cruzain noTriton | Cruzain inh Det
COc1cc(/C=N/Nc2nc3ccccc3s2)ccc1OC(=O)c1ccccc1F | ? | -3%
OC[C@@H]1[C@@H](c2ccc(F)cc2)C(c2cccc(Cl)c2)=NN1c1ccccc1 | 32µM* | 0%
COc1cc2c(cc1NC(=O)Nc1cccc(C)c1)oc1ccccc12 | ? | 18%
COc1ccc2[nH]cc(CCNc3ncncc3-c3ccc(C(=O)N(C)C)cc3)c2c1 | -7% | 3%
COc1ccccc1CNC(=O)CCCn1c(=O)c2cccn2c2ccccc21 | ? | -4%
CC(C)(C)c1ccc(OCC(=O)O)c(Cl)c1 | 12% | 2%
COc1ccc(S(=O)(=O)N2CCN(c3ccc(C)cc3C)CC2)cc1OC | ? | -4%
CCOc1ccc(S(=O)(=O)c2c(C(=O)c3ccc(C)c(C)c3)cnc3ccccc23)cc1 | 20µM* | -3%
CN1CCN(c2ncc3nc(-c4ccc(Cl)cc4)c(=O)n(CCC#N)c3n2)CC1 | ? | -28%
CC(=O)N1CCCc2ccc(NC(=O)c3ccc(C(F)(F)F)cc3)cc21 | 2% | -5%
O=C1c2ccccc2C(O)N1c1ccc(Cl)cc1 (configuration not stated) | -27% | -2%
Cc1csc2nc(-c3cccc(NS(C)(=O)=O)c3)cn12 | -6% | -1%
Cc1ccc(NC(=O)Cn2c(=O)n(Cc3nc(-c4ccccc4)no3)c(=O)c3cc4c(cc32)OCO4)c(C)c1 | -20% | 0%
CCc1ccccc1NC(=O)CCC(=O)OCC(=O)c1ccc(-c2ccccc2)cc1 | 16µM* | -2%
O=C(Nc1nc2c(s1)CCCC2)c1cccc(S(=O)(=O)N2CCCc3ccccc32)c1 | 25µM* | -6%
OC[C@@H]1O[C@@H](n2cnc3c(SCc4ccccc4)ncnc32)[C@@H](O)[C@H]1O | 1% | 3%
Cc1cc(C)c2nc3s/c(=C/c4ccccc4)c(=O)n3c2c1 | -18% | 3%
O=C(O)CCc1ccc(-c2ccccc2)[nH]1 | -2% | -5%
COc1ccc(Nc2oc(-c3ccco3)nc2S(=O)(=O)c2ccc(F)cc2)cc1 | 25µM* | -25%
COc1cccc(Cn2c(=O)n(CCc3ccccc3)c(=O)c3c2c2cc(OC)ccc2n3C)c1 | -8% | -2%
CSc1nc2sc3c(c2c(=O)n1Cc1ccccc1)CCC(C(C)(C)C)C3 (configuration not stated) | -5% | -1%
CCCCNC(=O)c1cc2c(=O)n3cccc(C)c3nc2n(Cc2ccncc2)c1=N | ? | 22µM*
COc1cccc(-n2c(SCC(=O)Nc3cccc(C)c3)nc3c([nH]c4ccccc43)c2=O)c1 | 32µM* | 0%
COc1ccc(-c2nc(CSCC(=O)NCCC(C)C)c(C)o2)cc1OC | -6% | 2%
O=C(CNC(=O)c1ccccc1)NCC(=O)OCC(=O)c1ccc(F)cc1 | -8% | -5%
SMILES | Cruzain noTriton | Cruzain inh Det
CCOC(=O)c1ccc(NC(=O)c2c(NCc3cc(OC)c(OC)cc3OC)sc3c2CCCC3)cc1 | 30% | -11%
COc1cc(OC)c(NC(=O)c2ccc3c(c2)N(Cc2ccc(C)cc2)CCS3)cc1Cl | 7.9µM* | -4%
O=C(NCCc1ccc(Cl)cc1)c1ccc2c(c1)N(Cc1cccc(Cl)c1)C(=O)c1ccccc1S2(=O)=O | 10µM* | 1%
COc1cc(CNCCSc2nnnn2C)ccc1OCc1ccccc1C | 2% | 0%
Cc1ccc(C2=N/C(=C\c3cccnc3)C(=O)O2)cc1 | 13µM* | 14µM*
COc1ccc(NC(=O)Nc2cc(C(=O)NCc3ccc(C)cc3)ccc2N2CCCC2)cc1 | -5% | 1%
Cc1ccccc1OCC(=O)NCCC(=O)O | 1% | 1%
CC(=O)[C@]1(O)Cc2c(O)c3c(c(O)c2[C@@H](O[C@H]2C[C@H](N)[C@H](O)[C@H](C)O2)C1)C(=O)c1c(O)cccc1C3=O | -14% | -8%
c1cc(CSSCc2ccncc2)ccn1 | ? | 2.8µM*
CCC(Sc1nc(-c2ccccc2)[nH]c1S(=O)(=O)c1ccc(C)cc1)C(=O)O (configuration not stated) | 3% | -6%
Brc1ccc(C2Nc3cccc4cccc(c34)N2)o1 | 7.9µM* | -12%
CCCn1c(C)cc(-c2csc(N)n2)c1C | ? | -8%

Screens as filed in PubChem.
